Screening results (PubChem BioAssay)
Compounds with a hit are over-represented: about 1.7% of the library has one in this group of screens.
ZTA counter: blocks Epstein-Barr virus ZTA, an EBNA-1 counter-screen | ZTA-DNA binding, fluorescence polarization | inhibition, % at 11 µM | 320,000 compounds, 0.15% hits; in the data active = inhibition above about 33%
EBNA-1 inh: blocks EBNA-1 binding to DNA; EBNA-1 DNA binding, fluorescence polarization; inhibition, % at 14.8 µM; 300,000 compounds, 0.34% hits; AID 1950; in the data active = inhibition above about 28%
PAD4 inh: PAD4 (human) enzyme inhibition | Q9UM07 | inhibition, % at 6.36 µM | 330,000 compounds, 0.41% hits | recombinant PAD4, RCA probe fluorescence polarization;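 active = percent inhibition above a cutoff equal to the mean of all tested compounds plus 3 SD, cut at about 15% in these data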;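 note: 0% = PAD4 with RCA probe and DMSO and 100% = probe without PAD4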
LYPLA1 inh: counter-screen for PME1 inhibitors: inhibitors of human LYPLA1 | AID 2174 | 320,000 compounds, 0.16% hits | O75608 | recombinant LYPLA1, FP-Rh probe fluorescence polarization | inhibition, % at 5.9 µM;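 active = inhibition above the mean of all tested compounds plus 3 SD, set per campaign, cut at about 14% in these data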;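 note: inhibitors block serine hydrolase probe labeling of LYPLA1 so polarization falls; 0% = enzyme with DMSO and 100% = wells lacking LYPLA1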
LYPLA2 inh: LYPLA2 (human) inhibition in PME1 counter-screen; O95372; recombinant LYPLA2, FP-Rh probe fluorescence polarization; inhibition, % at 5.9 µM; 320,000 compounds, 0.38% hits; AID 2177;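 active = inhibition above the screen-wide mean plus 3 SD, limit set per campaign, cut at about 26% in these data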;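 note: 0% = LYPLA2 with DMSO and 100% = wells lacking LYPLA2 enzyme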
Target sequence (O95372 whole entry, looked up): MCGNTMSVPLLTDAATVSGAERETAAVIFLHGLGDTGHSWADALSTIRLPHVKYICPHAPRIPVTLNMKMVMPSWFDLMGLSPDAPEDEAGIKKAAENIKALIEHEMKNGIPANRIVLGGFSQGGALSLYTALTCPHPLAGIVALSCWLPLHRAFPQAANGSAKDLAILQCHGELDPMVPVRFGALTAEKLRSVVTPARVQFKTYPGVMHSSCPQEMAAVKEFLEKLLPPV
GSTO1 counter: blocks human GSTO1 in RBBP9 counter-screen; P78417; recombinant GSTO1, activity-based probe fluorescence polarization; inhibition, % at 5.96 µM; 300,000 compounds, 1.1% hits;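 active = inhibition above the campaign mean inhibition plus 3 SD, cut at about 35% in these data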;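 note: 0% = GSTO1-1 with DMSO and 100% = wells lacking GSTO1-1 enzyme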
Target sequence (P78417 whole entry, looked up): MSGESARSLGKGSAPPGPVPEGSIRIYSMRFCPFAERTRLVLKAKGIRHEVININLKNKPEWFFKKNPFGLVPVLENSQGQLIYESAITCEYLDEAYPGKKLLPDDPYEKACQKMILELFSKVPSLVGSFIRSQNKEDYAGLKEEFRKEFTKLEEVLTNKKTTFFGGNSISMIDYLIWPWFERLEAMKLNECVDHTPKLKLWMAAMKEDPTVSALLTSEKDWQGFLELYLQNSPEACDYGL
GSTO1 inh conf: confirmation of human GSTO1 inhibitors. shares compounds with GSTO1 counter. recombinant GSTO1, probe fluorescence polarization. inhibition, % at 5.96 µM. 2,400 compounds, 54% hits;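 active = inhibition above the primary screen's cutoff, its mean inhibition plus 3 SD, cut at about 35% in these data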;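 note: loss of polarization as inhibitors block binding of rhodamine sulfonate ester activity probe; 0% = GSTO1 with DMSO and 100% = wells lacking GSTO1 enzyme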
GSTO1 recomb ABPP: GSTO1 (human) inhibition by gel ABPP; recombinant GSTO1, gel ABPP SE-Rh probe fluorescence; inhibition, % at 1 µM; AID 463110; 130 compounds, 30% hits; shares compounds with GSTO1 counter;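 active = inhibition of the enzyme GSTO1 above about 75%, limit read from the data; inactive = inhibition below that limit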
Starred values were filed as active, the others as inactive; · = no result given.

SMILES | ZTA counter | EBNA-1 inh | PAD4 inh | LYPLA1 inh | LYPLA2 inh | GSTO1 counter | GSTO1 inh conf | others
Cc1ccc(SCC(=O)OCC(=O)NC(C)c2ccc(F)cc2)cc1 (stereo not drawn) | -18 | · | -5 | 1 | 11 | · | ·
CC(Sc1nc2ncc(Cl)cc2[nH]1)C(=O)c1c(N)n(C)c(=O)n(C)c1=O (stereo not drawn) | -7 | 2 | -8 | -2 | 1 | 74* | 6
COC(=O)CCC(=O)OC1(C)C(=O)C2=CN(CC(C)C)C(c3ccc(OC)cc3)=CC2=C(Br)C1=O (stereo not drawn) | -7 | 9 | -6 | -2 | 8 | 59* | 53*
COc1ccc(N2CCN(S(=O)(=O)CCNC(=O)c3ccc4c(c3)OCO4)CC2)cc1 | -2 | -2 | -3 | -1 | 17 | 5 | ·
Cc1nc2c(O)cccc2cc1CO | -1 | 15 | 2 | -2 | -1 | 50* | 4
O=C(CN1CCCC1)N/N=C/c1c(O)ccc2ccccc12 | 1 | 10 | -12 | 1 | -4 | 38* | 5
O=C(c1cc(-c2cccs2)on1)N1CCN(c2ccccc2)CC1 | -1 | 5 | -2 | 2 | 22 | 6 | ·
Cc1ccc2c(c1)N(CC(=O)NC1CCC(C)CC1)C(=O)c1cccnc1O2 (stereo not drawn) | 5 | -1 | -1 | 2 | -3 | 0 | ·
CC12COC3(C(=O)Nc4ccc5ccccc5c4)CC1CCC32C (stereo not drawn) | 4 | 8 | 1 | -2 | 1 | 12 | ·
Cc1ccc(NS(=O)(=O)c2c(C(=O)N3CCCC3)c(C)n(C)c2C)cc1 | 3 | -19 | 4 | 0 | -1 | 1 | ·
Cc1[nH]n(-c2ccccc2)c(=O)c1N=Nc1ccc2c(c1)OCCO2 | 8 | 2 | 3 | 2 | 2 | -2 | ·
CCOc1ccccc1OCCCC(=O)N1CCN(S(=O)(=O)c2cccc(F)c2)CC1 | 6 | 11 | -1 | -4 | -5 | 3 | ·
CC(=O)c1ccc(N2CCN(c3ncc(C(F)(F)F)cc3Cl)CC2)cc1 | 10 | -8 | 0 | -3 | 10 | 8 | ·
Cc1ccc(C(=O)NN2C(=O)/C(=C/c3cccn3C)SC2=S)cc1 | -29 | -8 | 9 | 2 | -1 | -2 | ·
NC(=O)CSc1nnc(-c2ccc3c(c2)OCO3)o1 | 19 | -7 | 0 | 3 | -2 | -2 | ·
O=C(Cn1cc(S(=O)(=O)Cc2cccc([N+](=O)[O-])c2)c2ccccc21)N1CCOCC1 | -9 | -2 | 1 | -3 | -1 | 0 | ·
CC1CCCCN1S(=O)(=O)c1csc(C(N)=O)c1 (stereo not drawn) | -4 | -8 | 1 | 1 | -22 | 2 | ·
Cc1cc(C(=O)CCl)c(C)n1CCc1ccccc1 | 4 | 4 | -6 | 0 | -4 | 79* | 97*
O=C(CCl)Nc1cccc(-c2cnc3ccccc3n2)c1 | 9 | 8 | 3 | 2 | 7 | 69* | 94*
CCCCCCCCCCCC1=C(O)C(=O)C=C(O)C1=O | -8 | 0 | -2 | 0 | 9 | 79* | 66*
CCc1cccc(OCC(=O)Nc2ccc(S(=O)(=O)Nc3ccccn3)cc2)c1 | 5 | -3 | 3 | -1 | 4 | 5 | ·
COC(=O)CCC(=O)OC1(C)C(=O)C2=CN(C3CC3)C(c3ccc(OC)cc3)=CC2=C(Br)C1=O (stereo not drawn) | 9 | 3 | -7 | 3 | 2 | 63* | 24
Cc1ccc(C)c(C(=O)COC(=O)C2CCN(c3ccc(C(F)(F)F)cn3)CC2)c1 | -9 | -3 | -3 | -1 | -4 | 2 | ·
Cc1ccc(C2CC(c3cccs3)=NN2C(=O)CCl)cc1 (stereo not drawn) | 5 | 11 | 7 | 4 | 1 | 87* | 97*
CCCCCCN(C(=O)CCl)c1ccccc1 | -8 | -2 | 6 | 3 | 1 | 83* | 97* | GSTO1 recomb ABPP=83*
SMILES | ZTA counter | EBNA-1 inh | PAD4 inh | LYPLA1 inh | LYPLA2 inh | GSTO1 counter | GSTO1 inh conf | others
O=C1C(Cl)=C(NC(=O)c2ccccc2)C(=O)C(Cl)=C1NC(=O)c1ccccc1 | -3 | -8 | 51* | -1 | -1 | 79* | 14
COC(=O)CCC(=O)OC1(C)C(=O)C2=CN(Cc3ccccc3)C(c3ccc(OC)cc3)=CC2=C(Br)C1=O (stereo not drawn) | 6 | -11 | -27 | -1 | 0 | 50* | 14
O=C1CCC/C(=N/Nc2ccc(Cl)cc2)C1 | -10 | -10 | -10 | 2 | 8 | 40* | 7
COc1ccc(C(=O)N2CCN(c3ccc(C(C)=O)cc3)CC2)cc1S(=O)(=O)N1CCCC1 | · | · | -2 | · | · | · | ·
COCCNC(=O)C(c1ccc(OC)cc1)N(C(=O)Cn1nnc2ccccc21)c1cccnc1 (stereo not drawn) | -8 | -9 | -7 | -2 | -1 | -7 | ·
COc1ccc(NC(=O)NCCC2=CCCCC2)cc1 | -24 | 12 | 0 | 0 | 3 | 64* | 10
N#CCC(=N)N1CCN(c2ccccc2)CC1 | 2 | 4 | -1 | 1 | -5 | -1 | ·
O=[N+]([O-])c1cccc(N(CC2CO2)S(=O)(=O)c2ccccc2)c1 (stereo not drawn) | 1 | 1 | -2 | -1 | 6 | 101* | 98* | GSTO1 recomb ABPP=50
Cc1cc(=O)[nH]c(N=N/C(=N/Nc2ccc(O)cc2)c2ccccc2)n1 | -6 | -8 | -7 | 3 | 0 | 52* | 8
Oc1ccc(-c2csc(Nc3cccc4ccccc34)n2)cc1O | -29 | 2 | -21 | -12 | -10 | 62* | 5
C=CCOc1ccc(C(c2c(C(=O)O)[nH]c3ccccc23)c2c(C(=O)O)[nH]c3ccccc23)cc1 | 13 | 25 | -1 | 2 | 8 | 20 | ·
O=C(CNC(=O)COc1ccccc1)NCCN1CCOCC1 | 9 | · | 0 | -1 | -1 | · | ·
CCCCOP(=O)(OCCCC)C1(NS(=O)(=O)c2ccccc2)C=CC(=O)c2ccccc21 (stereo not drawn) | -2 | -2 | -21 | -9 | -10 | 50* | 18
COc1cccc(-c2nc(CCl)cs2)c1 | 12 | 11 | -2 | 1 | 3 | 83* | 95* | GSTO1 recomb ABPP=63
CCOC(=O)c1ccc2c(c1)C1C=CCC1C(C(=O)O)N2 (stereo not drawn) | 23 | 19 | -1 | -8 | 4 | 52* | 39*
